# Compound activity as filed in PubChem BioAssay.
# The list is not random: actives were taken first. Their share in the collection is about 31%.
# CYP2C19 act: increases human CYP2C19 enzyme activity; P33261; recombinant CYP2C19, luciferin-H EGE luminescence; stronger effect = higher value; 0 = fully inhibited enzyme, 1 = untreated enzyme; activation factor at 5 µM; 96,000 tested, under 10 active;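 active = activation factor of at least 2 at 5 µM in the primary screen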
# CYP2C9 act: increases human cytochrome P450 2C9 activity. P11712. recombinant CYP2C9, luciferin-H conversion, luminescence; stronger effect = higher value; factor 1 = untreated enzyme, 0 = blocked. activation factor at 5 µM. 96,000 tested, 1.4% active. AID 1024;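 active = activation factor of 2 or more for CYP2C9 at a 5 µM dose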
# Target sequence (P11712 whole entry, looked up): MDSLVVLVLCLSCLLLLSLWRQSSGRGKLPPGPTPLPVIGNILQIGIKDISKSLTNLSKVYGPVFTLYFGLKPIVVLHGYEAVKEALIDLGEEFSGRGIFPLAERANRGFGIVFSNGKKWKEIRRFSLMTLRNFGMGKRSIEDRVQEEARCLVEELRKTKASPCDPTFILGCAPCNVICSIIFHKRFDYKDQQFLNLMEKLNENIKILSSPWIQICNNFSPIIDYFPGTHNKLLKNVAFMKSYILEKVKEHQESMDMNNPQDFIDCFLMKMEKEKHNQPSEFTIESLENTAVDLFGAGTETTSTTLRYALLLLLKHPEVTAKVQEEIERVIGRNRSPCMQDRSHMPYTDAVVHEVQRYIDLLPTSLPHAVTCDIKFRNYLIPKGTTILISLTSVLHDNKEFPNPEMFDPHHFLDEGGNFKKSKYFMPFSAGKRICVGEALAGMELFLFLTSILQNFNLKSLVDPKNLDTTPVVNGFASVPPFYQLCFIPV
# CYP2C19 inh: human CYP2C19 inhibition; CYP2C19 Supersomes, luciferin-H EGE luminescence, 30 min; inhibition, % at 5 µM; 96,000 tested, 21% active; AID 778;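 active = CYP2C19 inhibition above a set limit at 5 µM in the primary screen, cut at about 50% in these data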
# CYP2C9 inhib: blocks human cytochrome P450 2C9 | CYP2C9 Supersomes, luciferin-H conversion, luminescence | inhibition, % at 5 µM | 96,000 tested, 20% active;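 active = blocking of liver enzyme CYP2C9 beyond about 50% at 5 µM, limit read from the data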
# A number is an active result; 0 = inactive.
SMILES,CYP2C19 act,CYP2C9 act,CYP2C19 inh,CYP2C9 inhib
CC(C)(CNS(=O)(=O)c1ccc(Cl)cc1)N1CCCCC1,0,0,64.2,0
O=C(NCCc1c[nH]c2ccccc12)c1ccc(-n2cnnn2)cc1,0,3.1,52.6,0
CCCc1nc2ccccc2c(C(=O)OCC(=O)NCc2ccco2)c1CC,0,0,0,70
O=C(Nc1ccc(Br)cc1F)C1CCCN(S(=O)(=O)c2cnc[nH]2)C1 (stereo not drawn),0,0,83,79
COc1ccc(NC(=O)C2CCCN2S(=O)(=O)c2ccc3c(c2)CCC(=O)N3)cc1 (stereo not drawn),0,0,0,90.3
CCCCNC(=O)c1onc(CCl)c1C(=O)OC,0,0,0,0
CCN(CC)CC(C)(C)NS(=O)(=O)c1ccc(Cl)cc1,0,0,0,0
CC(C)Sc1nnc([C@H](Cc2c[nH]c3ccccc23)NC(=O)OC(C)(C)C)o1,0,0,0,0
CC(C)Cn1c(N)c(C(=O)COC(=O)c2ccc3c(c2)OCCO3)c(=O)n(C)c1=O,0,0,60,67
N#Cc1nc(Cc2ccccc2)oc1NCc1ccccc1Cl,0,0,63,56
Cn1c(=O)n(Cc2ccccc2)c2ccccc21,0,0,0,0
Cc1cc(C)n(-c2ccc(C(=O)OCC(=O)NCc3ccco3)cc2)n1,0,0,0,0
CCc1nc(SCC(=O)Nc2nnc(CC)s2)c2c(C)c(C)sc2n1,0,0,0,0
Cc1noc(C)c1C(=O)OCC(=O)c1c(N)n(CC(C)C)c(=O)n(C)c1=O,0,0,0,0
C=CCn1c(SCC(=O)Nc2c(C)cccc2C)nnc1-c1ccncc1,0,0,72,0
CCOc1cccc(C(=O)NC(=S)Nc2ccc(N3CCCC3)cc2)c1,0,0,0,0
CC(NC(=O)COc1cc(=O)n(C)c2ccccc12)c1ccc2c(c1)OCCO2 (stereo not drawn),0,0,0,0
CCn1c(-c2c[nH]c3ccccc23)n[nH]c1=S,0,0,0,54.1
CCOC(=O)c1cccc(NC(=O)CSc2nnc(-c3ccoc3C)n2CC)c1,0,0,0,70
CCOc1ccc(N(CC(=O)NCc2cccs2)S(=O)(=O)c2c(C)noc2C)cc1,0,0,86,69
CCCN(CC1CC1)C(=O)COC(=O)c1[nH]c(C)c(C(=O)OCC)c1C,0,0,60,0
CCn1c(SCCC#N)nnc1-c1ccncc1,0,0,0,0
O=C(CNC(=O)c1ccco1)NCC(=O)OCc1ccc(C(=O)Oc2ccc(Cl)cc2)cc1,0,0,0,58
O=C(N/N=C/c1ccc2cccc(OCc3ccccc3)c2n1)c1ccc(Cl)cc1,0,0,0,0
COc1cccc(C(O)c2nc3ccccc3n2C(C)C)c1 (stereo not drawn),0,0,91.2,0
SMILES,CYP2C19 act,CYP2C9 act,CYP2C19 inh,CYP2C9 inhib
COc1ccccc1NC(=O)C1=C(C)Nc2nc(CCCO)nn2C1c1ccc2c(c1)OCO2 (stereo not drawn),0,0,0,59
COc1ccccc1NC(=O)Oc1ccc(C(C)=O)cc1,0,0,0,0
CC(=O)N1CCc2cc(S(=O)(=O)NCCC(=O)Nc3cccc(C)c3)ccc21,0,0,0,0
COc1ccccc1CC1(C)NC(=O)N(CC(=O)N2CC(C)OC(C)C2)C1=O (stereo not drawn),0,0,56.7,0
COc1ccc(NC(=O)c2cc(-c3ccccc3OC)on2)cc1,0,0,0,0
CCOC(=O)N1CCC(NC(=O)C2CCN(C(=O)N3CC(C)Oc4ccccc43)CC2)CC1 (stereo not drawn),0,0,0,0
Cc1cc(C)nc(SCc2nnc(SCC(=O)Nc3nccs3)n2Cc2ccco2)n1,0,0,0,62.6
CN1CCN(C(=O)CC23CC4CC(CC(C4)C2)C3)CC1,0,0,0,0
CCn1c(SCc2nc3ccccc3[nH]2)nnc1-c1cccnc1,0,0,77.7,0
C=CCNC(=O)CN(c1cccc(Br)c1)S(C)(=O)=O,0,0,0,0
CCC1(CC)C(=O)N(C)C(=O)NC1=Nc1ccccc1,0,0,0,0
CCOC(=O)C(CCCOc1cccc(OC)c1)C(=O)OCC,0,0,90,82
Cc1ccc2nc(C(=O)O)c(C(=O)O)nc2c1,0,0,0,0
CC(=O)N(Cc1cc2ccc(C)c(C)c2n2nnnc12)C1CCCC1,0,0,0,0
COC(=O)CCCC(=O)Nc1c(F)c(F)c(F)c(F)c1F,0,0,0,0
CCOC(=O)C1C(=O)NC(N2CCN(CC)CC2)=NC1c1ccccc1 (stereo not drawn),0,0,0,0
Brc1ccc(-c2nc(-c3cccnc3)no2)o1,0,0,85.4,0
Cc1ccc(C(=O)NCCCn2ccnc2)o1,0,0,72,0
CCc1ccc(NCc2cc3c(C)nn(-c4ccccc4)c3[nH]c2=O)cc1,0,0,0,92.3
CCOC(=O)c1c(C)c(C(=O)N(C)C2CCCCC2)c(C)n1C,0,0,53.6,0
COC(=O)C1=C(C)N(C)C(=O)NC1c1ccccc1 (stereo not drawn),0,0,0,0
O=c1ncn(-c2cccc(F)c2)c2ncccc12,0,0,0,0
Cc1c(NS(=O)(=O)c2ccccc2)c(=O)n(-c2ccccc2)n1C,0,0,53.4,0
CCOc1ncccc1C(=O)Nc1ccccc1C(=O)NCc1ccc2c(c1)OCO2,0,0,0,75
CCOC(=O)c1cc(C)n(-c2c(C)n(C)n(-c3ccccc3)c2=O)c1C,0,0,0,0
SMILES,CYP2C19 act,CYP2C9 act,CYP2C19 inh,CYP2C9 inhib
Cc1ccc(N(CC(=O)Nc2cc(Cl)ccc2Oc2ccccc2)S(C)(=O)=O)cc1C,0,0,99.2,97.8
CCCc1[nH]nc2c1C(c1ccc(O)c(OC)c1)C(C#N)=C(N)O2 (stereo not drawn),0,0,60.3,0
COC(=O)c1ccc(COC(=O)CNC(=O)c2ccco2)cc1,0,0,0,0
Cc1ccc(N(CC(=O)Nc2ccc(S(=O)(=O)N3CCOCC3)cc2)S(C)(=O)=O)cc1C,0,0,77.0,98.0
Cc1nc2ccccc2n1CC(=O)N/N=C\c1ccccn1,0,0,0,0
CCOc1ccccc1-n1c(SCC(=O)NC(C)CC)nnc1-c1ccoc1C (stereo not drawn),0,0,0,0
O=C(NCCOc1ccccc1)c1ccc2c(c1)OCO2,0,0,86,59
COC(=O)C1=C(CSc2nccn2C)NC(=O)NC1c1cc(C)ccc1C (stereo not drawn),0,0,0,0
Cc1ccc2occ(CN3CCN(Cc4ccccc4)CC3)c(=O)c2c1,0,0,0,0
O=C1c2ccccc2C(=O)N1c1ccc(-c2nc3ccccc3o2)cc1,0,0,0,0
Cc1ccccc1NS(=O)(=O)c1ccc(C2CNC(=O)C2)cc1 (stereo not drawn),0,0,56,0
CCCCCOc1ccc(C2C(C(C)=O)=C(C)Nc3ncnn32)cc1OC (stereo not drawn),0,0,0,54
Cc1ccc(S(=O)(=O)NC(CC(=O)N2CCOCC2)c2ccco2)cc1 (stereo not drawn),0,0,0,0
CCCOc1ccc(CSc2ncn[nH]2)cc1,0,0,0,0
Cc1ccccc1Cn1cc(NC(=O)c2nc3ncccn3n2)cn1,0,0,0,0
COc1cccc(OCC(O)CN(CCO)Cc2ccccc2)c1 (stereo not drawn),0,0,0,0
